{
  "source": "PubChem BioAssay (NCATS)",
  "note": "Records with an inconclusive call do not appear. Activity calls are given as the source filed them. The call rests on the fitted dose curve; in most records, active means well fitted cell-killing curve with a large enough effect; inconclusive means small, poorly fitted or top-dose-only effect; inactive means flat fitted curve, though single readings scatter. Square brackets hold non-standard residues; d marks the D form. Peptide text beside a SMILES is read from it. * marks the point of attachment. ξ: configuration not given here. Hexanoyl = CCCCCC(=O)*; ξL = CC(C)CC(N)C(=O)O",
  "data": [
    {"experiment": "SW1088 Cancer Cell Toxicity qHTS against the NCATS CANVASS Library (AID 1347350); further: nearly all actives have a fitted effect of over 75% in size; further: potency means the concentration at half of the fitted maximal effect; on activity change, negative = cytotoxicity: on the % scale 0 is the no-effect control and ±100 the full control effect", "conditions": "SW1088 viability, CellTiter-Glo luminescence, 72 h; series mostly up to 38.3 µM; activity change, negative = cytotoxicity: at the top concentration", "in_short": "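Following a 4 h pre-incubation of 1000 seeded cells, compounds were pinned in an 11-pnt dilution series and left for 72 h; viability then came from CellTiter-Glo.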", "values": [
      {"compound": "CC(=O)N[C@H](C)c1nc(/C=C/C=C/C(=O)CC2CC(=O)CC[C@]2(C)O)cs1", "note": "(some centres undefined)", "activity change, negative = cytotoxicity": "-13.7% (inactive)"},
      {"compound": "CN1C(=O)C(=O)N2C(=C[C@]3(c4c[nH]c5ccccc45)c4ccccc4N[C@H]23)C1=O", "outcome": "inactive"},
      {"compound": "CN1CC[C@]23c4ccccc4N[C@H]1[C@]21CCN(C)[C@H]3Nc2ccccc21", "activity change, negative = cytotoxicity": "-14% (inactive)"},
      {"compound": "C/C=C1/C2=CCCN3C(=O)O[C@H]([C@H]1O)[C@H]23", "outcome": "inactive"},
      {"compound": "O=C1CC(c2ccc(O)cc2)Oc2ccccc21", "note": "(centres undefined)", "activity change, negative = cytotoxicity": "-9.53% (inactive)"},
      {"compound": "COc1c(O)cc(O)c2c(=O)cc(-c3ccccc3)oc12", "activity change, negative = cytotoxicity": "-29.2% (inactive)"},
      {"compound": "COC1C(C)OC(OCC23C[C@@H]4[C@H](C)CC[C@H]4C4(C=O)CC2C=C(C(C)C)C34C(=O)O)[C@@H](O)[C@H]1O", "note": "(some centres undefined)", "outcome": "inactive"},
      {"compound": "CN1CC[C@@]2([C@@]34CCN(C)[C@@H]3Nc3ccccc34)c3ccccc3N[C@@H]12", "outcome": "inactive"},
      {"compound": "CC[C@@H](C)[C@H]1NC(=O)C(CC(C)C)NC(=O)[C@@H](CC(C)C)NC(=O)[C@H](Cc2c[nH]c3ccccc23)NC(=O)CNC(=O)[C@@H](CC(N)=O)NC1=O", "note": "(stereo partly drawn) (cyclo(GW[dL][ξL][dI][dN]))", "Potency": "11.9 µM (active)"},
      {"compound": "Cc1cc(O)cc2c1C(=O)c1c(O)cc(O)cc1C2=O", "outcome": "inactive"},
      {"compound": "C=C(Cl)[C@](Cl)(CBr)CC[C@@H](Br)C(C)(C)Cl", "Potency": "2.98 µM (active)"},
      {"compound": "C=C(C)C(=O)O[C@H]1C[C@@]2(C)OC(=CC2=O)/C(C)=C\\[C@H]2OC(=O)C(=C)[C@H]12", "Potency": "6.68 µM (active)"},
      {"compound": "C=C[C@]1(C)CC[C@@H]([C@H](C)C(=O)CC=C(C)C)O1", "activity change, negative = cytotoxicity": "-7.39% (inactive)"},
      {"compound": "CC[C@@H]1C[C@@]2(CC)OC(=O)[C@@]3(CC)[C@H](CC)[C@@H]1[C@@H]23", "activity change, negative = cytotoxicity": "-1.92% (inactive)"},
      {"compound": "[C-]#[N+][C@@]12C(=O)[C@@H]3[C@@H](O[C@@]4(C(=O)N(C)c5cccc1c54)C3(C)C)C(=O)[C@@]2(C)C=C", "activity change, negative = cytotoxicity": "-8.52% (inactive)"},
      {"compound": "COC(=O)c1cccc2oc(-c3cccc4oc(-c5c(C)cccc5O)nc34)nc12", "Potency": "0.168 µM (active)"},
      {"compound": "C[C@@]12CCC[C@@](C)(C(=O)OP(=O)(O)OC[C@H]3O[C@@H](n4cnc5c(N)ncnc54)[C@H](O)[C@@H]3O)[C@H]1C[C@@H](O)[C@@]13C[C@@H](CC[C@@H]21)[C@](C)(O)C3", "outcome": "inactive"},
      {"compound": "CCC(C)=C1OC(=O)[C@H](C)[C@H](O)[C@H](Cc2cccnc2)NC(=O)C(NC(=O)c2ncccc2O)C(C)OC1=O", "note": "(some centres undefined)", "activity change, negative = cytotoxicity": "-2.41% (inactive)"},
      {"compound": "C[C@@]12CCC[C@@](C)(C(=O)O)[C@H]1CC[C@@]13C[C@@H](CC[C@H]12)[C@](C)(O)C3", "activity change, negative = cytotoxicity": "1.09% (inactive)"},
      {"compound": "O=C1OC(CCO)c2cccc(O)c21", "note": "(centres undefined)", "outcome": "inactive"},
      {"compound": "C=C1C[C@]23C=CC(=O)[C@@](C)(CCCC(C)C(=O)N[C@@H](CO)C(=O)O)[C@@H]2C[C@@H]1CC3", "note": "(some centres undefined)", "outcome": "inactive"},
      {"compound": "COc1cc2ccc(=O)oc2c(O)c1O[C@@H]1O[C@H](CO)[C@@H](O)[C@H](O)[C@H]1O", "outcome": "inactive [at 22.9 µM]"},
      {"compound": "C/C(=C\\[C@@H](C)CC/C=C/CC/C=C/C(=O)O)[C@@H](O)[C@H](C)C(=O)CCCC1CC(=O)NC(=O)C1", "activity change, negative = cytotoxicity": "0.274% (inactive)"},
      {"compound": "CO[C@@H](C[C@@H](C)[C@@H](O)/C=C/C=C/CNC(=O)C(C)(C)[C@H](O)\\C(C)=C/C=C\\C=C\\Cc1cnco1)[C@]1(O)[C@@H](C)C(=O)N(C)[C@@]12COC2=O", "activity change, negative = cytotoxicity": "-4.41% (inactive)"},
      {"compound": "O=C1CC(c2ccc(O)cc2)Oc2cc(O)cc(O)c21", "note": "(centres undefined)", "activity change, negative = cytotoxicity": "-23.6% (inactive)"},
      {"compound": "O=C1CC(c2ccc(O)cc2)Oc2cc(O)ccc21", "note": "(centres undefined)", "activity change, negative = cytotoxicity": "-11.1% (inactive)"},
      {"compound": "CN1CC[C@@]23c4ccccc4N[C@@H]1[C@@]21CCN(C)[C@@H]3Nc2ccccc21", "activity change, negative = cytotoxicity": "-5.12% (inactive)"},
      {"compound": "C[C@@]12CCC[C@@](C)(C(=O)O)[C@H]1C[C@@H](O)[C@@]13C[C@@H](CC[C@@H]21)[C@](C)(O)C3", "activity change, negative = cytotoxicity": "-3.47% (inactive)"},
      {"compound": "O=Cc1ccc2n1C[C@]1(OC2)O[C@H](CO)[C@@H](O)[C@@H]1O", "outcome": "inactive"},
      {"compound": "C=C[C@@]1(C)CC[C@@H]([C@H](C)C(C)=O)O1", "activity change, negative = cytotoxicity": "4.87% (inactive)"},
      {"compound": "C/C=C(/CO)C(=O)O[C@@H]1[C@H](O)[C@@H](C(=O)OC)O[C@@H]2C[C@H]3OC(n4cnc5c(N)ncnc54)[C@H](OC)[C@H]3O[C@@]12O", "note": "(some centres undefined)", "activity change, negative = cytotoxicity": "-6.49% (inactive)"},
      {"compound": "C/C=C/[C@H]1[C@H]2C(=O)c3c(O)c(C)c(O)c(C)c3[C@]1(C(=O)O)C(=O)C=C2C", "activity change, negative = cytotoxicity": "-0.868% (inactive)"},
      {"compound": "C[C@@]12C[C@@H](C[C@@H]3C(=O)O[C@@H](c4ccoc4)[C@H](OC(=O)c4ccccc4)[C@@H]31)OC2=O", "outcome": "inactive"},
      {"compound": "C=C1CCC2C(C)(C(=O)O)CCC(CC/C(C)=C/C(=O)NC(CCC(N)=O)C(=O)O)[C@@]2(C)C1", "note": "(some centres undefined)", "activity change, negative = cytotoxicity": "1.82% (inactive)"},
      {"compound": "C=C1[C@@]2(C)CC3C4(C)CCC(O)C(C)(C)C4CCC3(C)[C@]1(C(=O)OC)C(=O)C(C)(O)C2=O", "note": "(some centres undefined)", "activity change, negative = cytotoxicity": "1.45% (inactive)"},
      {"compound": "CC(C)=CCC[C@]1(C)[C@H]2CC(=O)[C@@]3(CO3)[C@@H]1C2", "outcome": "inactive"},
      {"compound": "CCCCCC(=O)N[C@@H](CC(C)C)C(=O)N[C@H](C=O)CCC(=O)O", "note": "(Hexanoyl-Leu-Glu-aldehyde)", "outcome": "inactive"},
      {"compound": "COc1ccc([C@@H]2c3cc4c(cc3C(=O)C(C)C2C)OCO4)cc1OC", "note": "(some centres undefined)", "activity change, negative = cytotoxicity": "1.99% (inactive)"},
      {"compound": "CC1(C)CC[C@]2(CO)CC[C@]3(C)C(=CCC4[C@@]5(C)CC[C@H](O)C(C)(C)C5CC[C@]43C)C2C1", "note": "(some centres undefined)", "outcome": "inactive"}
    ]}
  ]
}
